Consider ten compounds from PubChem BioAssay.

A short description of assay [1]: compounds altering circadian rhythm period length – cell-based, LOPAC library, luminescence reporter (AID 2774; call rule not given here;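 also: values are relative to mean of DMSO wells on each plate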). The conditions noted are these: circadian reporter cells, at 7 µM, actives lie on both sides.
The test system of assay [2] is Hepatitis C virus NS3 helicase. Briefly: blockers of NS3h binding to ssDNA – biochemical, fluorescence polarization, LOPAC1280 library, primary screen (AID 687035; in the data active = inhibition above about 37%). The settings on record: Purified HCV NS3 helicase, Cy5-dT15 ssDNA binding fluorescence polarization; stronger effect = higher value; concentration not given here.
The nature of assay [3]: compounds altering Cy5-DNA-NS3h complex signal – biochemical, LOPAC1280, artefact control for HCV NS3 helicase inhibitor project (AID 687037; call rule not given here). The conditions noted are these: Cy5-DNA-NS3h complex fluorescence interference counterscreen.
Assay [4] in a line: viability loss with induced miR-34 in A549 – imaging, A549 dox-inducible miR-34, nuclei and caspase counts, primary screen (AID 1347080). The settings on record: A549 miR-34 inducible, Hoechst nuclei count, 48 h.
Assay [5] is described as follows: blockers of cellular phospholipid synthesis – cell-based, LOPAC library, screen 4, primary screen (AID 1347384; call rule not given here). The conditions noted are these: animal cells, phospholipid biosynthesis inhibition screen; at 10 µM.
A short description of assay [6]: galactose survival enhancers in mitochondrial complex I cybrids – cell-based, galactose medium, ATP luminescence, primary screen (AID 1645843;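 active = z-score of at least 1.8 in each of two replicates, scored against plate mean and spread of sample wells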;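 also: positive z means more ATP and so rescue of galactose-driven cybrid death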). The settings on record: complex I mutant cybrid cells, 72 h, stronger effect = higher value.
Assay [7] can be described thus: MELAS cybrid and Rieske KO viability enhancers – cell-based, MELAS cybrids, Rieske KO mouse fibroblasts, CellTiter-Glo, primary screen (AID 1508586;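 active = mean z-score across replicates of 1.96 or higher in either the MELAS or the Rieske mutant cell line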;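 also: z relative to plate mean and SD of compound and empty wells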). The settings on record: low glucose.
A short description of assay [8]: compounds altering viability of human ES cells (AID 493140; call rule not given here;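 also: cells exposed to compounds for four days before counting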). The settings on record: human embryonic stem cell survival screen; stronger effect = higher value.
The nature of assay [9]: P. berghei load reduction in hepatocytes – cell-based, HepG2, luciferase luminescence, HepG2 viability, primary screen (AID 624349; in the data active = parasite load remaining mostly below about 12%, no sharp cut-off; inactive = mostly above about 10%;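 also: 100% = mean of DMSO negative control wells on the same plate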). The conditions noted are these: P. berghei liver stage in HepG2, luciferase luminescence, concentration not given here; parasite load remaining: stronger effect = lower value; viability: measured here: HepG2 viability without parasites.
Assay [10] has as its target ATP-dependent translocase ABCB1 (Homo sapiens) (UniProt P08183). Briefly: P-glycoprotein substrate transport blockade – cell-based (AID 377; in the data active = fluorescence slope change above about 50%). The settings on record: MDR1-expressing cells, fluorescent substrate accumulation slope; stronger effect = higher value; concentration not given here.
The target of assay [11] is NAD(+) hydrolase SARM1 (Homo sapiens) (UniProt Q6SZW1). Put plainly: blocking NAD cleavage by SARM1 SAM-TIR – cell lysate, NAD-Glo luminescence (AID 1508614;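 active = compound whose remaining NAD level is above about 45 nM, limit read from the data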;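 also: higher remaining NAD means stronger inhibition of SARM1 NADase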). The conditions noted are these: SAM-TIR HEK293T lysate NADase, at 1 µM, stronger effect = higher value.
Assay [12] concerns the target Mitogen-activated protein kinase 7 (Homo sapiens) (UniProt Q13164). Put plainly: Gal4-ERK5 driven luciferase induction – cell-based, HTS, primary screen (AID 1508626;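 active = luciferase signal above three times the same-plate solvent-only control wells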;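 also: luciferase driven by Gal4-ERK5 fusion binding five Gal4 sites before minimal TATA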). The settings on record: HeLa Gal4-ERK5 transactivation, 18 h, at 5 µM, stronger effect = higher value.
The mark [13] stands for this setting: stronger effect = lower value, cell number ratio, induced over uninduced.
Where [14] appears, read: measured here: relative caspase fold change +Dox/-Dox.
Where [15] appears, read: measured here: total cells with miR-34 induction, stronger effect = lower value.
The mark [16] stands for this setting: measured here: total cells without miR-34 induction.
Setting [17] is: MELAS cybrid survival, CellTiter-Glo 48 h, stronger effect = higher value.
[18] abbreviates: Rieske KO mouse fibroblast survival, CellTiter-Glo 72 h.

Several values for one entry are separate records, joined by “and”; a condition that tells them apart may be missing. Identical values can stand only once. Records with an inconclusive call do not appear. Activity calls are given as the source filed them.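 The calls were made as follows, unless noted: active = compounds whose cell count with miR-34 switched on is under 0.7 times the count with it off; inactive = the rest.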

Mitogen-activated protein kinase 7 (Homo sapiens), sequence (Q13164 whole entry, looked up, the tested form may be a part): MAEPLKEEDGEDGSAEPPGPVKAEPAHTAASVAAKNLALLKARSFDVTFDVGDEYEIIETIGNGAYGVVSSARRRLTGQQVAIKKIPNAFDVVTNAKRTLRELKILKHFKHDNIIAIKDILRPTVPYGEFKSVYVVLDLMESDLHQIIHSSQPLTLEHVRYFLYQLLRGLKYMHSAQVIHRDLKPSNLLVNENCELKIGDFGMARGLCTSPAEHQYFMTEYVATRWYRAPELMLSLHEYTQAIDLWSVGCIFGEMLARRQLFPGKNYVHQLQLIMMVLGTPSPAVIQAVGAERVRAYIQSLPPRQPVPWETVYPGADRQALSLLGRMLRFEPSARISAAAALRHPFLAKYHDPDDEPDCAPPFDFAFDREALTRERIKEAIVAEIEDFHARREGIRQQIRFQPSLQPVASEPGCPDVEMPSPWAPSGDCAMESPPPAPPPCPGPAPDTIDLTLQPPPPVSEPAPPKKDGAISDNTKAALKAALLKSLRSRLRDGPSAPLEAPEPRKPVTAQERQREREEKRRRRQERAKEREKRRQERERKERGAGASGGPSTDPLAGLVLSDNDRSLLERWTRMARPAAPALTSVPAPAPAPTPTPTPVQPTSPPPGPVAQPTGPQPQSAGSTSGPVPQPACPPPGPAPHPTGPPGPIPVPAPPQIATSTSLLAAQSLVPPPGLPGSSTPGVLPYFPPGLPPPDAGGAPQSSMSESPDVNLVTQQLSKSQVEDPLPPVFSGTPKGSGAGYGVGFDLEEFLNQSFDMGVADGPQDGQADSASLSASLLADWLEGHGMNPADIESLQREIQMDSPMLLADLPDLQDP
NAD(+) hydrolase SARM1 (Homo sapiens), sequence (Q6SZW1 whole entry, looked up, the tested form may be a part): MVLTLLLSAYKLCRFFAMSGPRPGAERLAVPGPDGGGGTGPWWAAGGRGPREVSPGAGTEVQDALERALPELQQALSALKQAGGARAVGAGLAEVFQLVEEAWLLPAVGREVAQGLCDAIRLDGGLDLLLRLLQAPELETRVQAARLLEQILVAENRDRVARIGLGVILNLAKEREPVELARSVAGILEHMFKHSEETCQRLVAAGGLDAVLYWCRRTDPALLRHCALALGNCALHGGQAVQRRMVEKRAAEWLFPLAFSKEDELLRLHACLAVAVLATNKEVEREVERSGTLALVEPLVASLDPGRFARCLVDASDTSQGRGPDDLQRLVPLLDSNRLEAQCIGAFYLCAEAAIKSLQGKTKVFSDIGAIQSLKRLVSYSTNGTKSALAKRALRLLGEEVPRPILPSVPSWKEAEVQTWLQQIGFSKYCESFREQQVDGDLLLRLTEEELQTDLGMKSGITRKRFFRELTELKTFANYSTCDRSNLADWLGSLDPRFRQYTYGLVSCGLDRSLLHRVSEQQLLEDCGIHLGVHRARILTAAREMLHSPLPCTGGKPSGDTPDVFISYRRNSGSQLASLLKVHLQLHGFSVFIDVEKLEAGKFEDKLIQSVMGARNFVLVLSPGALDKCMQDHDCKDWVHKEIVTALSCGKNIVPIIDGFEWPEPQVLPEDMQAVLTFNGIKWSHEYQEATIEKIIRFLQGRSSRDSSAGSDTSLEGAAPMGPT
ATP-dependent translocase ABCB1 (Homo sapiens), sequence (P08183 whole entry, looked up): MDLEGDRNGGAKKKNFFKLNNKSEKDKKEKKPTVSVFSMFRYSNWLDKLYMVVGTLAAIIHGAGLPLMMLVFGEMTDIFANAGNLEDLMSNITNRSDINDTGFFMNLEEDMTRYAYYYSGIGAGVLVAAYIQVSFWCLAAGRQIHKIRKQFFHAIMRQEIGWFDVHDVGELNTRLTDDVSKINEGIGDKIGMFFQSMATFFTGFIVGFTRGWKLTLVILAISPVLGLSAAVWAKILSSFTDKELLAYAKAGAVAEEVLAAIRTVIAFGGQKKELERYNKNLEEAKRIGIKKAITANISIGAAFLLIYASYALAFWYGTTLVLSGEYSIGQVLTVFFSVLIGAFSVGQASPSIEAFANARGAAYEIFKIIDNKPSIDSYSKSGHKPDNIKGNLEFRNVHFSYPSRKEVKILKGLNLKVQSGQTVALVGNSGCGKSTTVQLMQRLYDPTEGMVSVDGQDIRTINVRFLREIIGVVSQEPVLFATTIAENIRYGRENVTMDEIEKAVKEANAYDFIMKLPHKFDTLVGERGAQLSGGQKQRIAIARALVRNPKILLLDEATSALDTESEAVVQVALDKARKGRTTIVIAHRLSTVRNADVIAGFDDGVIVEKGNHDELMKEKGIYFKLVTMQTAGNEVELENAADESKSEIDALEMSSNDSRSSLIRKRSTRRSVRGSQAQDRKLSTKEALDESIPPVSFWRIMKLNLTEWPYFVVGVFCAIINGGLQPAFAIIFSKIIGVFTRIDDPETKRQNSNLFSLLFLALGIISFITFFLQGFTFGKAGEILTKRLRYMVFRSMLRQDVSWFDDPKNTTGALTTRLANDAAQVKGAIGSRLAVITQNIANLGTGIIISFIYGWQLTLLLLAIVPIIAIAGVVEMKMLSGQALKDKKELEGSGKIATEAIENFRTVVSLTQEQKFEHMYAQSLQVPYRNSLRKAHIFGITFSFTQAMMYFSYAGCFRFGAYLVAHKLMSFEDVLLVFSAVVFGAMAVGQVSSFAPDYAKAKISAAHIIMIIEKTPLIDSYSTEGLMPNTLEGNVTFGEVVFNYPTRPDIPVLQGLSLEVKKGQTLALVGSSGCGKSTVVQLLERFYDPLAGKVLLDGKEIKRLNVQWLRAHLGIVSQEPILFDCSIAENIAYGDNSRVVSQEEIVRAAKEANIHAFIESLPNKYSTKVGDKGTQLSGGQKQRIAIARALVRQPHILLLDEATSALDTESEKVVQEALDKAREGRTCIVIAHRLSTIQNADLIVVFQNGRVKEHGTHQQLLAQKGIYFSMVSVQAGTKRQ

As for `CNC(=O)[C@H]1O[C@@H](n2cnc3c(NCc4cccc(I)c4)ncnc32)C(O)[C@H]1O` (stereo partly specified), the period change in assay [1] was -0.015 h (inactive). Further, in assay [2], the inhibition was -2% (inactive). Moreover, in assay [3], the fluorescence ratio (interference) is 0.9 (inactive). Besides, the fold change is 1.05 (inactive) and 1.03 (inactive) in assay [4] (setting [13]); 0.68 and 1.21 in assay [4] (setting [14]). Besides, the cell count in [4] (setting [15]) was 10000 and 5680; in [4] (setting [16]), 9560 and 5540. For the same compound, in assay [5], the outcome was inactive. For the same compound, the z-score in assay [6] is 2.43 (active).
With `C[C@]12C=CC(=O)C=C1CC[C@@H]1C2=CC[C@]2(C)[C@@H](C(=O)CN3CCN(c4cc(N5CCCC5)nc(N5CCCC5)n4)CC3)CC[C@@H]12`, in assay [1], the period change is 0.075 h (inactive). In assay [2], the inhibition was -5% (inactive). Besides, the fluorescence ratio (interference) in [3] was 0.9 (inactive). For the same compound, the fold change in [4] (setting [13]) is 0.983 (inactive) and 1.04 (inactive); in [4] (setting [14]), 0.64 and 0.868. Moreover, the cell count in [4] (setting [15]) is 8450 and 5900; in assay [4] (setting [16]), 8600 and 5690. Moreover, the compound was called inactive in assay [5]. Further, the z-score in assay [6] is 1.27 (inactive).
For `CC(C)(C)NCC(O)COc1nsnc1N1CCOCC1` (stereo unspecified), the period change in assay [1] was -0.09 h (inactive). For the same compound, the inhibition in assay [2] is -2% (inactive). Further, the fluorescence ratio (interference) in assay [3] was 1 (inactive). The fold change is 0.926 (inactive) and 0.855 (inactive) in assay [4] (setting [13]); 1.26 and 0.99 in assay [4] (setting [14]). For the same compound, the cell count in assay [4] (setting [15]) is 9690 and 8250; in assay [4] (setting [16]), 10500 and 9640. Further, the result in [5] was inactive. Also, the z-score was -0.232 (inactive) in assay [7] (setting [17]), -0.152 in [7] (setting [18]) and 0.22 (inactive) in assay [6].
For the compound `CNCC(O)C(O)C(O)C(O)CO` (stereo unspecified), the survival in [8] is 4.5 (inactive). For the same compound, the parasite load remaining in assay [9] was 95.3% (inactive). In [9], the viability was 101%. Besides, the fold change in assay [4] (setting [13]) was 0.893 (inactive) and 0.901 (inactive); in assay [4] (setting [14]), 1.03 and 1.16. The cell count in assay [4] (setting [15]) is 8100 and 7840; in assay [4] (setting [16]), 9080 and 8700. The z-score was -0.226 (inactive) in assay [7] (setting [17]) and 0.0963 in assay [7] (setting [18]).
Take `O=c1onc2n1-c1cc(Br)ccc1OC2`: the period change in [1] is 0.015 h (inactive). Further, in assay [2], the inhibition was -4% (inactive). For the same compound, the fluorescence ratio (interference) in assay [3] was 1 (inactive). The fold change was 1.09 (inactive) and 0.947 (inactive) in assay [4] (setting [13]); 1.04 and 0.916 in [4] (setting [14]). Besides, the cell count in assay [4] (setting [15]) is 11200 and 5950; in [4] (setting [16]), 10300 and 6280. In assay [5], the outcome was inactive. The z-score in [6] is 0.095 (inactive).
Take `CCOC(=O)C(CCc1ccccc1)NC1CCc2ccccc2N(CC(=O)O)C1=O` (stereo unspecified): the fold change in assay [4] (setting [13]) was 0.901 (inactive) and 0.923 (inactive) and 1.08 (inactive); in assay [4] (setting [14]), 1.61 and 0.619 and 0.514. The cell count was 9200 and 8490 and 8200 in assay [4] (setting [15]); 10200 and 9200 and 7620 in assay [4] (setting [16]). In addition, the z-score in assay [7] (setting [17]) is 0.349 (inactive) and -0.387 (inactive); in assay [7] (setting [18]) it was -0.629 and -0.0664; in assay [6] it was 0.855 (inactive) and 0.665 (inactive).
With `O=C1CC(c2ccc(O)cc2)Oc2cc(O)cc(O)c21` (stereo unspecified), the fluorescence slope change in assay [10] was 29.7% (inactive). The survival in assay [8] was 12.5 (inactive). For the same compound, the parasite load remaining in assay [9] was 129% (inactive) and 75.7% (inactive). In addition, in [9], the viability is 105% and 74.5%. Besides, the fold change in [4] (setting [13]) is 0.857 (inactive) and 0.936 (inactive); in assay [4] (setting [14]) it was 1.25 and 0.746. Further, the cell count in assay [4] (setting [15]) is 9030 and 10100; in [4] (setting [16]) it was 10500 and 10800. Further, the z-score in assay [7] (setting [17]) was -0.339 (inactive); in [7] (setting [18]) it was 0.634.
With `O=C(O)C=Cc1ccc(Cn2ccnc2)cc1`, the fold change in assay [4] (setting [13]) was 0.955 (inactive) and 0.883 (inactive) and 0.902 (inactive); in assay [4] (setting [14]), 1.3 and 1.43 and 0.779. The cell count in assay [4] (setting [15]) was 9560 and 7820 and 10000; in assay [4] (setting [16]), 10000 and 8860 and 11100. The z-score in [7] (setting [17]) was -0.304 (inactive) and -0.385 (inactive); in assay [7] (setting [18]), 0.761 and 0.973; in assay [6], 0.575 (inactive).
With `O=C(c1ccc(OCCCc2cnc[nH]2)cc1)C1CC1`, in assay [2], the inhibition is -3% (inactive). Further, the fluorescence ratio (interference) in [3] was 1 (inactive). The fold change in assay [4] (setting [13]) was 0.955 (inactive) and 1.01 (inactive); in assay [4] (setting [14]), 1.12 and 0.82. Besides, the cell count is 9150 and 7760 in assay [4] (setting [15]); 9580 and 7660 in assay [4] (setting [16]). For the same compound, the compound was classed as inactive in assay [5]. Further, the z-score in assay [7] (setting [17]) was -0.324 (inactive); in assay [7] (setting [18]), -0.0656; in assay [6], -1.01 (inactive).
For `NC(=O)c1cc[n+](CC2=C(C(=O)O)N3C(=O)[C@@H](NC(=O)[C@@H](c4ccccc4)S(=O)(=O)[O-])[C@H]3SC2)cc1`, the period change in assay [1] was -0.015 h (inactive). Also, the survival in [8] was 7.17 (inactive). In assay [9], the parasite load remaining is 79.7% (inactive). In addition, in [9], the viability is 103%. In assay [2], the inhibition was 4% (inactive). Also, the fluorescence ratio (interference) in [3] is 1 (inactive). Also, the fold change in assay [4] (setting [13]) was 1.02 (inactive) and 0.887 (inactive); in assay [4] (setting [14]) it was 2.31 and 1.36. Also, the cell count in assay [4] (setting [15]) was 10400 and 9300; in assay [4] (setting [16]), 10200 and 10500. Also, the z-score in assay [7] (setting [17]) is 0.659 (inactive); in assay [7] (setting [18]), -0.267; in assay [6], -0.05 (inactive). In [11], the remaining NAD is 10 nM (inactive). Besides, the luciferase signal in assay [12] was 36 AU (inactive).
